Screening data as filed in PubChem.
Rows were chosen to be rich in hits. Some 2.3% of all compounds tested hit in one or more screens of this group.
UHRF1 binding = UHRF1 methylated DNA binding inhibitors, primary screen, counter-screen for MBD2 inhibitor project, biochemical, TR-FRET, human UHRF1, single concentration; E3 ubiquitin-protein ligase UHRF1 (Homo sapiens), Q96T88; UHRF1 binding to methylated oligo; inhibition, % at 4.4 µM; hit rate 0.75% among 370,000; AID 687016, 2013; in the data active means inhibition above about 21%;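 further: UHRF1 SRA domain binding a hemimethylated CpG hairpin DNA probe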
PLC-gamma1 inh = PLC-gamma1 enzyme inhibitors, primary screen, biochemical, fluorescence, purified enzyme. 1-phosphatidylinositol 4,5-bisphosphate phosphodiesterase gamma-1 (Homo sapiens), P19174. fluorogenic substrate. inhibition, % at 12.2 µM. hit rate 0.84% among 370,000; in the data active means inhibition above about 9.5%
LEDGF integ inh = blockers of LEDGF/p75-dependent integrase strand transfer – biochemical, TR-FRET, high throughput, primary screen; HIV-1 integrase (with human LEDGF/p75); TR-FRET IN-LEDGF/p75 DNA integration, Eu/Cy5; inhibition, % at 3.7 µM; hit rate 0.64% among 370,000; AID 743269, 2014;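 active means inhibition above the screen-wide mean plus 3 SD, cut at about 13% in these data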;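 further: signal is the Cy5 over europium emission ratio at 671 and 618 nm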
PLCb3 inh = human PLC-beta3 inhibitors, primary screen, biochemical, fluorescence; 1-phosphatidylinositol 4,5-bisphosphate phosphodiesterase beta-3 (Homo sapiens), Q01970; Purified PLC-beta3, fluorogenic substrate; inhibition, % at 12.2 µM; hit rate 0.18% among 370,000; AID 720704, 2013; in the data active means inhibition above about 11%
Target sequence (Q01970 whole entry, looked up): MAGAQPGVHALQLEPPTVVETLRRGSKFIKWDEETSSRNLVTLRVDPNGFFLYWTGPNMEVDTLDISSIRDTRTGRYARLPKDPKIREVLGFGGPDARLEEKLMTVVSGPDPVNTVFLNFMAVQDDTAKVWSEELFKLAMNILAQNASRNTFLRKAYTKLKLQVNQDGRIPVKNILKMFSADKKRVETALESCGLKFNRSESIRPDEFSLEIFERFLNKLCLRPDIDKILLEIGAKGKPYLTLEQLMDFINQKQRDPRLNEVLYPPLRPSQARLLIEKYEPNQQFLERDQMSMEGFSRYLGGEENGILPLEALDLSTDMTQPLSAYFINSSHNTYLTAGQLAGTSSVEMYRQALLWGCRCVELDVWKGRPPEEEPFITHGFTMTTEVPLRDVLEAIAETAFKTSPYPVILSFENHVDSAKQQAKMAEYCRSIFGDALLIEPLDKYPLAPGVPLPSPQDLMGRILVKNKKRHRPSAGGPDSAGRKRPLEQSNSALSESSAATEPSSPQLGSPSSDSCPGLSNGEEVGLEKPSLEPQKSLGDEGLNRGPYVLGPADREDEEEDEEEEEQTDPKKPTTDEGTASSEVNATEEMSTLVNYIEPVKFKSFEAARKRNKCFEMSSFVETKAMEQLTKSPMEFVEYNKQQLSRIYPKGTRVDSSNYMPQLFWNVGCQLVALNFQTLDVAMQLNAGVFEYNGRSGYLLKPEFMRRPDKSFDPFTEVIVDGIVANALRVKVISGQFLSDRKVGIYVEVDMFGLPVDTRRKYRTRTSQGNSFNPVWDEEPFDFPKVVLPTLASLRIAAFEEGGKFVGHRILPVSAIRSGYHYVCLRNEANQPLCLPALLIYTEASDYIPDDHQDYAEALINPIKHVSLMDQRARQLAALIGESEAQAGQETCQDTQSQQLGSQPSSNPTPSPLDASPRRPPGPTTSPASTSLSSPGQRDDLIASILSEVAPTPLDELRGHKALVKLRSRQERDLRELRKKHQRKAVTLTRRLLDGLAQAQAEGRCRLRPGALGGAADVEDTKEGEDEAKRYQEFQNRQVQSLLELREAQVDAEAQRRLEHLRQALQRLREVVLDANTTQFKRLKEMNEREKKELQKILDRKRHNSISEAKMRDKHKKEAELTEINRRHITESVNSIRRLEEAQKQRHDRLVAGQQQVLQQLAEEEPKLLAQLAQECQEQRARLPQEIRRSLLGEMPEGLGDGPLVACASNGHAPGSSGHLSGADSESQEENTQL
MBD2 DNA inh = inhibitors of MBD2 binding to methylated DNA, primary screen, biochemical, TR-FRET, DNA-binding domain, human | Methyl-CpG-binding domain protein 2 (Homo sapiens), Q9UBB5 | MBD2 binding to methylated oligonucleotide | inhibition, % at 4.4 µM | hit rate 0.31% among 370,000; in the data active means inhibition above about 13%
Large screens that a line does not name were inactive.

N#C/C(=C/c1cccc([N+](=O)[O-])c1)C(=O)Nc1ccccc1O	none
CCOC(=O)c1sc2nc(C)nc(NCCc3ccccn3)c2c1C	UHRF1 binding 69
COc1ccc(C(=O)Nc2ccc3c(c2)nc(CN2CCCC2)n3C)cc1	UHRF1 binding 34.4
CC(Cl)C(=O)N1CCC(C(=O)NCC2COc3ccccc3O2)CC1 (configuration not stated)	none
COc1ccc(-n2c(SCC(=O)NNC(=S)Nc3ccccc3)nc3ccccc3c2=O)cc1	none
COC(=O)C1CN(Cc2cn(Cc3ccc(F)cc3)nn2)CCS(=O)(=O)N1Cc1ccc(F)cc1 (configuration not stated)	none
COC(=O)C1CN(Cc2ccccc2)CCS(=O)(=O)N1Cc1ccc(C)cc1 (configuration not stated)	none
Cc1ccc2nc(-c3ccc(F)cc3)c(CC3CCCCC3)n2c1	UHRF1 binding 21
O=C(NCC1COc2ccccc2O1)c1ccc(NC(=O)c2cccc(F)c2)cc1 (configuration not stated)	none
Cc1cc(C)cc(NC(=O)OC2CC3CC2[C@H]2CCCCN2[C@H]3C)c1 (some centres not stated)	none
CCC(=O)Nc1nc2ccccc2n1CCN(C)C	none
CC1=C(C(=O)N(C)C)CC(CC(=O)NCCCN(C)C)C(=O)N1CCCN1CCCC1=O (configuration not stated)	UHRF1 binding 24
COc1ccc(Cn2cc(CN3[C@@H](CC(C)C)COc4ccc(Cl)cc4S3(=O)=O)nn2)cc1	none
O=C(N/N=C/C=C\c1ccco1)c1cccnc1	none
COc1ccc(CN2CCNC(=O)C2CC(=O)N(C)CC2CCOCC2)cc1C (configuration not stated)	UHRF1 binding 31.0
Cc1cc(OCCN2CCOCC2)ccc1Cl	UHRF1 binding 22
CC1CN(Cc2cc(=O)n3ccsc3n2)CC(C)O1 (configuration not stated)	UHRF1 binding 21.2
CCCCCNC(=O)C(c1cccc2ccccc12)n1c(=O)c(-c2ccco2)nc2ccccc21 (configuration not stated)	none
c1coc(-c2nc3ccccc3nc2-c2ccco2)c1	UHRF1 binding 53, LEDGF integ inh 48
Brc1ccc2nc(-c3ccco3)c(CC3CCCCC3)n2c1	LEDGF integ inh 16
C[N+]1=C2N[C@@H](c3ccccc3)CC(=O)N2/C(=C\c2ccccc2)[C@@H]1Cc1ccccc1	none
Cc1ccccc1CN1CCCCC(NC(=O)Cc2cccs2)C1=O (configuration not stated)	none
CCCCc1nc(Cl)c(C#N)c2c1CCCC2	UHRF1 binding 38
Cc1ccccc1CC(=O)NCC1CCCCC1	UHRF1 binding 39.9
CCCn1c(NC(=O)c2ccc(F)cc2)nc2ccccc21	none
O=C(O)CCN(Cc1ccccc1)S(=O)(=O)c1ccccc1Cl	UHRF1 binding 22
Nc1ccc2c(c1)C1(CCC2)NC(=O)NC1=O (configuration not stated)	UHRF1 binding 21
COc1cc(C2C3=C(COC3=O)Oc3cc4c(cc32)OCO4)cc(OC)c1OC (configuration not stated)	none
CC(=O)Nc1ccc(NC(=O)c2ccc(S(=O)(=O)N(C)c3ccccc3)cc2)cc1	none
COc1ccc(CN2C[C@]3(C=C4CCCCC4n4c(=O)n(-c5ccccc5)c(=O)n43)N=C2NC(=O)c2ccccc2)c(OC)c1 (some centres not stated)	none
O=C(NCCc1ccccc1)c1cc2sccc2n1Cc1ccccc1	PLC-gamma1 inh 10.1
CCCCCCOc1ccc(N2C(=O)CC(N3CCC(C(=O)OCC)CC3)C2=O)cc1 (configuration not stated)	UHRF1 binding 43.0
C[C@H]1[C@H](NC(=O)c2ccc(Cl)c(Cl)c2)CC[C@@]23CCCN2C(=O)CCC[C@@H]13	none
CCn1c(C(=O)NCCCc2ccccc2)cc2sccc21	none
Cc1cc(C)nc(SCc2ccc(F)cc2)n1	UHRF1 binding 23
CC(C)(C)c1ccc(S(=O)(=O)NNC(=O)C2CCN(Cc3cccc(F)c3)CC2)cc1	UHRF1 binding 24
COc1ccc(Cl)cc1NC(=O)Cn1c(=O)n2nc(C)nc2c2ccccc21	UHRF1 binding 70
CC(=O)Nc1nc2ncccn2c1-c1ccc(F)c(F)c1	none
Cc1nn(Cc2nnc(SCC(=O)Nc3cccc(C(F)(F)F)c3)n2C)c(C)c1[N+](=O)[O-]	UHRF1 binding 41
C[C@H]1[C@@H](N(C)CC2CCCCC2)CC[C@@]23CCCN2C(=O)CCC[C@@H]13	none
O=C(OC12CCCN(C1)/C(=C/c1ccc(Cl)cc1)C2)c1ccccc1 (configuration not stated)	none
O=C(NC1CCCCN(Cc2ccc(OC(F)(F)F)cc2)C1=O)c1ccc2ccccc2c1 (configuration not stated)	none
O=C1/C(=C/c2cccnc2)CCC/C1=C\c1cccnc1	none
N=c1c(S(=O)(=O)c2ccccc2)cc2c(=O)n3ccccc3nc2n1Cc1ccco1	none
CCN(C[C@H]1N[C@@](C)(C(=O)OC)[C@H]2C(=O)N(C)C(=O)[C@@H]12)S(=O)(=O)c1ccc(C(F)(F)F)cc1	UHRF1 binding 22
CCOC(=O)CCC(NC(=O)CC(=O)NC(CCC(=O)OCC)C(=O)OCC)C(=O)OCC (configuration not stated)	UHRF1 binding 36
COc1ccc(C2=Nc3ccccc3N(C(=O)c3cccnc3)C2C(=O)NC2CCCC2)cc1 (configuration not stated)	UHRF1 binding 23
CCOC(=O)N1CCN(c2cc(=O)n(-c3ccccc3C)c(=O)[nH]2)CC1	none
O=C(Cn1cc(SCc2ccccc2Cl)c2ccccc21)N1CCOCC1	UHRF1 binding 24
COc1ccc(CCN2C(=O)COc3ccccc3C2C(=O)NCc2ccccc2)cc1OC (configuration not stated)	UHRF1 binding 23
Cc1ccc(-c2nnc(SCC(=O)Nc3ccc(Oc4ccccc4)cc3)n2-c2ccc(Cl)cc2)cc1	none
COc1cc(/C=C(\C#N)c2nc3ccccc3s2)cc([N+](=O)[O-])c1O	none
COC(=O)C[C@@H]1CC[C@H]2[C@@H](COc3ccc(NC(=O)c4ccc(C(F)(F)F)cc4)cc3C(=O)N2C)O1	none
CC(C)C(=O)N1CC[C@H]2[C@H](CCCN2Cc2cc(F)cc(F)c2)C1	none
COCCCNC(=O)C[C@H]1C[C@@]2(C(=O)OC)C(=C[C@H](C(C)(C)C)O[C@@H]2C)N(Cc2cccc3ccccc23)C1=O	none
